These results are taken from PubChem BioAssay (NCI).

Where “and” joins values, the source holds several entries; their conditions need not be identical. Equal values may be shown once. Compounds without any hit were thinned out: in the full panel of roughly 83,000, 20% have a hit.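 Values shown are percent growth following 48 h exposure of cells in 96-well plates to a single concentration of compound; below 10 was considered active.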 Calls of active or inactive are those of the source.

This assay concerns HL-60(TB) leukemia. The assay is described as follows: NCI-60 one-dose screen, 48 h (100 = growth as untreated, 0 = no growth, -100 = all killed). The settings on record: 10 µM unless noted.
For `O=C(Nc1ccc(F)cc1)c1cc(-c2ccc(F)cc2F)ccc1O`, the growth is 0.532% (active).
In the case of `CC(C)(C)CC(C)(C)n1nnnc1C(Nc1nccs1)c1cc2cccc3ccc4cccc1c4c32` (stereo unspecified) it was 107% (inactive); in that of `COc1ccc2c(ccn2C(=O)N2c3ccccc3Sc3ccccc32)c1`, 13.7% (inactive); in that of `COc1ccc(N2C(=O)c3cc(OC)c(OC)cc3NC2SCc2ccccc2)cc1` (stereo unspecified), 110% (inactive).
For the compound `COc1cc2c(cc1OC)C(Sc1ccc(F)cc1)c1c(nc(N)c(C#N)c1N)O2` (stereo unspecified), the growth was -14.2% (active).
As to `Oc1ccc(CSc2nnc(-c3cnccn3)n2-c2ccccc2)c2cccnc12`, the growth was 14.4% (inactive).
Take `COc1cc(/C=C/C(=O)c2ccc(NC(=O)CSc3nnc(-c4ccc5nc(-c6ccccc6)[nH]c5c4)o3)cc2)cc(OC)c1OC`: the growth is 69% (inactive).
Turning to `C#C[C@]1(O)CC[C@H]2[C@@H]3CC=C4c5sc(-c6cccc(O)c6)nc5CC[C@]4(C)[C@H]3CC[C@@]21C`, the growth is -30.7% (active).
`CCCc1[nH]c(-c2cc(N)ccc2Cl)c2c1C(=O)CCCC2`: the growth is 92.4% (inactive).
Then `Cc1cn(-c2cc(NC(=O)c3cncc(C#Cc4cnc5ccc(O[C@H]6CCOC6)nn45)c3)cc(C(F)(F)F)c2)cn1`, with 37.6% (inactive); and `Cc1nc2ncc(-c3ccc4ncnc(NCc5ccccc5)c4c3)cc2[nH]1`, with 109% (inactive).
`Oc1ccc(CSc2nnc(-c3cnccn3)o2)c2cccnc12`: the growth is -11.5% (active).
Then `CN1CCN(c2ccc(Nc3nc(NCCNS(=O)(=O)c4ccc5ccccc5c4)c4sccc4n3)cc2)CC1`, with -29.5% (active); and `C#CC(=O)N(c1ccc(OC)cc1OC)C(C(=O)NCC(=O)OCC)c1cccs1` (stereo unspecified), with -51.2% (active); and `COc1ccc(/C=N/N=C(/c2ccccc2)c2ccc3nc(-c4ccc(Cl)cc4)[nH]c3c2)cc1`, with 67.2% (inactive).
In the case of `CN1c2ccccc2Sc2cc(C=C(C#N)C#N)ccc21` it was 92.6% (inactive); in that of `CC(C)Sc1nc(NC2CC2)c(C#N)c(-c2ccccc2)n1`, 112% (inactive).
In the case of `Nc1nc(=O)n([C@H]2C[C@H](O)[C@@H](CO)O2)cc1C=O` it was 94.1% (inactive); in that of `O=C(CSc1nc2ccccc2c(=O)n1-c1ccc(Cl)cc1)N/N=C/c1ccc(N2CCCCC2)cc1`, 108% (inactive).
On to `C#C[C@]1(O)CC[C@H]2[C@@H]3CC=C4c5sc(NCc6ccccc6)nc5CC[C@]4(C)[C@H]3CC[C@@]21C`, for which the growth was 24% (inactive).
In the case of `CC1(C)[C@@H](O)CC[C@]2(C)[C@H]3CC[C@@H]4[C@H]5[C@H](C(=O)/C=C\c6ccncc6)CC[C@]5(O)CC[C@@]4(C)[C@]3(C)CC[C@@H]12` it was 26.4% (inactive); in that of `COc1ccc2c(c1)oc1c3[nH]c4ccccc4c3c3c(c21)C(=O)N(O)C3=O`, 53.3% (inactive); in that of `N/C(=N\C(N)=N\c1nc2ccccc2s1)c1ccc2ccccc2c1`, 99.8% (inactive).
Then `O=C(NNc1nc2cc(F)cc(F)c2n2cccc12)c1ncccn1`, with -2.92% (active); and `COc1cc(-c2nc(-c3ccccc3)[nH]c2-c2ccnc(NCCCNS(=O)(=O)c3ccc(C(F)(F)F)cc3)n2)ccc1Cl`, with 13.9% (inactive) and 37.8% (inactive).
In the case of `COc1ccc(-n2c(SCC(=O)Nc3ccc(-c4nc5ccccc5[nH]4)cc3)nc3ccccc3c2=O)cc1` it was 45.6% (inactive); in that of `Nc1nc(-c2cccc([N+](=O)[O-])c2)c(N=Nc2ccc([N+](=O)[O-])cc2Cl)s1`, 6.8% (active).
Consider `CS(=O)(=O)c1nccc(-c2c(-c3ccc(F)c(OCc4ccccc4)c3)nc3sccn23)n1`, for which the growth was 5.59% (active).
In the case of `O=C1c2c(c3c4cc(Br)ccc4[nH]c3c3ccc4ccccc4c23)C(=O)N1CCN1CCCCC1` it was 1.48% (active); in that of `CCOC(=O)Nc1ccc2c(ccn2C(=O)c2cccc(F)c2)c1`, 12.3% (inactive); in that of `O=C(Nc1ccc2c(ccn2Cc2ccccn2)c1)c1ccnnc1`, 145% (inactive).
Then `COc1ccc(/C=N/NC(=O)CSc2nc(-c3cnccn3)cc(-c3cccs3)c2C#N)cc1`, with 93.8% (inactive); and `O=C(CCn1c[n+](CC(=O)c2ccc(-c3ccccc3)cc2)c2ccccc21)Nc1cccc2cccnc12`, with -42.3% (active).
On to `C#CCN(C)CCCOc1ccc(NC(=O)CCCCCCC(=O)NO)cc1Cl`, for which the growth was 12.1% (inactive).
In the case of `Brc1cc(-c2cc(-c3ccc4c(c3)OCCO4)[nH]n2)cs1`, the growth is 24% (inactive).
Consider `CC(=O)Nc1cccc(-n2cnc3cc(-c4ccc(O)cc4)ccc32)c1`, for which the growth was 6.68% (active).
